Sampled rows, rich in hits. Any-hit rate of the full collection: about 4.1%.
DAX1 inh-1 – DAX1 (NR0B1) inhibitors on StAR promoter, primary screen, cell-based, luminescence, SF-1 (NR5A1), full-length DAX-1 | HEK293T StAR-luciferase reporter, SF-1/DAX-1 repression relief | inhibition, % at 6.8 µM | 370,000 compounds, 1.1% hits;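 active = inhibition above the mean over all tested compounds plus 3 SD, cut at about 3.6% in these data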;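 note: 0% = DAX-1 cells with DMSO and 100% = cells lacking DAX-1 with DMSO; higher inhibition means more luminescence from relief of DAX-1 repression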
hgDAF12 agonist – H. glycines DAF-12 receptor agonists, primary screen, cell-based, luminescence, HEK293, GAL4 fusion, UAS-luciferase | activation, % at 6.8 µM | Nuclear hormone receptor DAF-12 (Heterodera glycines), GAL4 fusion | HEK293 GAL4-hgDAF12 UAS-luciferase reporter, agonist luminescence; normalized to butyrate control | AID 687014, 2013 | 370,000 compounds, 1.8% hits;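 active = activation above a cutoff set at the mean of all screened compounds plus 3 SD, cut at about 10% in these data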;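 note: 0% = DMSO wells and 100% = sodium butyrate wells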
hcDAF12 agonist – H. contortus DAF-12 nuclear receptor activators, primary screen, cell-based, luminescence, HEK293, lit1-tk-luc reporter; HEK293 hcDAF-12 lit1-tk-luc reporter; 0% DMSO, 100% Δ7-dafachronic acid; activation, % at 6.8 µM; 370,000 compounds, 1.4% hits; AID 652067, 2013;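 active = activation above the mean of all tested compounds plus 3 SD, cut at about 5.5% in these data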;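 note: 100% = response to 3 µM Δ7-dafachronic acid high control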
DAX1 inh-2 – DAX1 (NR0B1) inhibitors, primary screen, cell-based, HEK293, Gal4-DAX1, luciferase luminescence; Nuclear receptor subfamily 0 group B member 1 (Homo sapiens), P51843; HEK293 Gal4-DAX1 luciferase reporter; inhibition, % at 6.75 µM; 340,000 compounds, 0.99% hits; AID 504766, 2011;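 active = inhibition above the mean over all tested compounds plus 3 SD, cut at about 4.2% in these data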;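 note: 0% = DAX1-transfected cells with DMSO and 100% = empty-vector control cells with DMSO; inhibition shows as a rise in luminescence from relieved DAX1 repression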
Target sequence (P51843 207-470 limits assumed): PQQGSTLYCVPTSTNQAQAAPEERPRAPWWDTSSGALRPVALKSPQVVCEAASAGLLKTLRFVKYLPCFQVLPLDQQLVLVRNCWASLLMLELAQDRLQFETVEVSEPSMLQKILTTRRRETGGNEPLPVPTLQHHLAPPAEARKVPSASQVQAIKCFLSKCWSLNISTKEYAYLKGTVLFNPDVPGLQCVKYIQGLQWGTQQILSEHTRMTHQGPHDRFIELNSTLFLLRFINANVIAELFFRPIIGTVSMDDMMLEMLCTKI
ssDAF-12 act – S. stercoralis DAF-12 nuclear receptor activators, primary screen, cell-based, luminescence, HEK293, GRIP1 co-expression, lit1-tk-luc; Nuclear hormone receptor DAF-12 (Strongyloides stercoralis); HEK293 ssDAF-12/GRIP1 lit1-tk-luc reporter; % of 3 µM dafachronic acid response; activation, % at 6.8 µM; 370,000 compounds, 1% hits;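 active = activation above the mean over all tested compounds plus 3 SD, cut at about 0.9% in these data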;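 note: 0% = DMSO-only wells and 100% = 3 µM delta7-dafachronic acid wells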
DAX1 inh confirm – DAX1 (NR0B1) inhibitors relieving SF-1 repression, confirmation, cell-based, luminescence, HEK293T, full-length DAX-1, SF-1 activated StAR promoter; shares compounds with DAX1 inh-1; HEK293T StAR-promoter luciferase reporter, SF-1/DAX-1 repression; inhibition, % at 6.8 µM; 2,400 compounds, 87% hits; AID 652134, 2013;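 active = inhibition above the average of every tested compound plus 3 SD, cut at about 3.8% in these data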;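 note: 0% = DAX-1 cells with DMSO and 100% = no DAX-1 control cells with DMSO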
SF1 AF2mut Luc – StAR reporter signal changes without DAX1, counter-screen for DAX1 inhibitor project, cell-based, luminescence, AF-2 mutant SF-1, transactivation; shares compounds with DAX1 inh-1; HEK293 StAR-luciferase, SF-1 AF2 mutant; inhibition, % at 6.8 µM; 2,400 compounds, 78% hits; AID 652136, 2013;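 active = inhibition above the mean of all tested compounds plus 3 SD, cut at about 3% in these data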;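 note: 0% = DAX-1 transfected cells with DMSO and 100% = cells without DAX-1 with DMSO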
An asterisk follows results filed as active; x = no result given.

SMILES | DAX1 inh-1 | hgDAF12 agonist | hcDAF12 agonist | DAX1 inh-2 | ssDAF-12 act | DAX1 inh confirm | SF1 AF2mut Luc
C[C@H](O)[C@@H]1C(=O)N2CCc3c([nH]c4ccccc34)[C@@H]2C[C@@H]1N(C)Cc1ccc(Cl)cc1 | 6.2* | 3 | 1 | 0 | -1 | 1 | 0
O=C(CN1CCN(c2ccccc2O)CC1)NC(=O)NCc1ccco1 | 1 | -1 | -1 | 1 | -1 | x | x
Cc1cccc(C#Cc2ccccc2)n1 | 4.9* | 11* | 3 | 1 | 0 | 7.3* | 4.9*
COc1cccc(CN(C)C[C@H]2OCc3cnnn3CCCC(=O)N([C@@H](C)CO)C[C@@H]2C)c1 | 0 | -2 | 1 | 1 | -1 | x | x
Cc1nc(SCc2nc3ccccc3[nH]2)c2oc3cc([N+](=O)[O-])ccc3c2n1 | 0 | 3 | 3 | 1 | -1 | x | x
C/C(=N\NC(=O)c1ccccn1)C12CC3CC(CC(C3)C1)C2 | 5.8* | 13* | 4 | 1 | 0 | 5.6* | 3.3*
C[C@H](CO)N1C[C@H](C)[C@@H](CN(C)C(=O)Cc2cccnc2)Oc2ncc(C#CCc3ccccc3)cc2C1=O | -1 | 4 | -2 | x | -1 | x | x
CCOc1ccc(S(=O)(=O)/N=C(/Nc2ccc(OC)cc2)c2ccccc2)cc1 | -1 | 2 | 0 | 0 | -1 | x | x
O=C(CSc1nnc(NC(=O)c2ccccc2)s1)NCC1CCCO1 (stereo unspecified) | 6.2* | 7 | 2 | 0 | 0 | 4.2* | 4.3*
CCOCC(=O)Nc1c(C(=O)Nc2ccc3c(c2)OCCO3)oc2ccccc12 | 7.0* | 10 | 1 | 0 | 0 | 6.3* | 3.1*
COc1ccc(/C=C/c2cc(O)cc(O[C@@H]3O[C@H](CO)[C@@H](O)[C@H](O)[C@H]3O)c2)cc1O | 5.2* | 10 | 4 | x | 0 | 13* | 7.4*
N#Cc1ccccc1OCC(=O)Nc1cc(S(=O)(=O)N2CCCCC2)ccc1N1CCOCC1 | 6.0* | -2 | -2 | -1 | -1 | -1 | -2
Nc1c(C(=O)Nc2ccc(Cl)cc2)sc2nc(N3CCOCC3)c3c(c12)CCCC3 | 0 | 1 | -2 | 0 | -1 | x | x
O=C(Cn1c(=O)cnc2ccccc21)Nc1ccccc1N1CCOCC1 | -1 | 0 | 1 | 1 | -1 | x | x
O=S(=O)(N[C@H]1CCCC[C@@H]1N1CCOCC1)c1ccc(Cl)cc1 | x | 1 | 0 | x | -1 | x | x
COC(=O)[C@]12CCCCC=C1N(CCc1ccc(OC)c(OC)c1)C(=O)[C@H](CC(=O)NCc1cccc3ccccc13)C2 | 4.6* | 0 | -1 | x | -1 | 3 | 6.3*
CCn1c(/C=C\c2ccccc2C)nc2ccccc2c1=O | -1 | 3 | 0 | -1 | -2 | x | x
CCOc1ccccc1N1CC(C(=O)NCCC2=CCCCC2)CC1=O (stereo unspecified) | 5.2* | 9 | 4 | 2 | -1 | 4.1* | 3.3*
Cc1ccc(NC(=O)c2ccco2)nc1 | 8.0* | 12* | 4 | 3 | 0 | 8.7* | 6.8*
O=C(/C=C/c1cccs1)Nc1nncs1 | 1 | 9 | 0 | 2 | -1 | x | x
Clc1ccccc1CSc1cnnc2ccccc12 | 5.3* | 6 | 2 | 1 | -1 | 3 | 1
O=C1NC[C@H](c2ccccc2)OC(=O)[C@H](Cc2ccc(F)cc2)C/C=C\C[C@H]1CC(=O)N(CCO)Cc1ccccc1 | -1 | -2 | -2 | -5 | -2 | x | x
CC(C)(C)c1ccc(-c2nnc(SCC(=O)NCC3CCCO3)n2N)cc1 (stereo unspecified) | 6.5* | -1 | 1 | 1 | -1 | 3 | 1
CC(=O)Nc1ccccc1NC(=O)C/C(C)=N/NC(=O)c1ccccn1 | 4.6* | 10 | 7.5* | 1 | 0 | 2 | 3.4*
Cc1ccc(OCc2cc(C(=O)N3CCN(C4CCCCC4)CC3)no2)cc1C | 6.4* | 4 | 2 | 2 | -1 | 6.5* | 4.1*
SMILES | DAX1 inh-1 | hgDAF12 agonist | hcDAF12 agonist | DAX1 inh-2 | ssDAF-12 act | DAX1 inh confirm | SF1 AF2mut Luc
O=C(c1ccco1)N(Cc1cccnc1)C(c1ccccc1)c1nc2ccccc2[nH]1 (stereo unspecified) | 6.0* | 8 | 2 | x | 0 | 3.8* | 3.1*
O=[N+]([O-])c1ccc(OC[C@@H](O)CN2CCC(C(O)(c3ccccc3)c3ccccc3)CC2)c(Cl)c1 | 0 | 0 | -1 | x | -1 | x | x
CCOC(=O)c1sc(=NC(=O)c2ccc(F)cc2)n(C)c1C | 6.8* | 7 | 6.0* | 1 | 0 | 15* | 7.4*
O=C1NCCc2onc(-c3ccc(Br)cc3)c21 | 0 | 3 | -1 | x | -1 | x | x
CC(=O)c1sc(NC(=O)c2ccc3c(c2)OCO3)nc1C | 9.4* | 12* | 4 | 2 | 0 | 9.5* | 6.5*
Nc1ccc(-c2nc3ccccc3[nH]2)cc1 | 5.2* | 11* | 3 | 3 | -1 | 9.9* | 6.8*
COc1cc(OC)cc(C(=O)Nc2ccc3nc4n(c(=O)c3c2)CCCCC4)c1 | 6.0* | 1 | -2 | 0 | -1 | 3 | 2
C[C@@H]1CN([C@@H](C)CO)C(=O)CCCn2cc(nn2)CO[C@H]1CN(C)C(=O)Nc1ccccc1F | -1 | 1 | 1 | x | -1 | x | x
CCN(C(=O)c1cc2c(=O)n3ccccc3nc2n1C)C1CCCCC1 | 4.9* | 5 | 2 | 1 | -1 | 4.6* | 3
Cc1cccc(C2Nc3ccccc3C(=O)N2c2ccccc2)n1 (stereo unspecified) | 0 | 2 | 1 | 1 | -1 | x | x
CCOC(=O)[C@]12CCC=C1N(Cc1ccc(Cl)cc1Cl)C(=O)[C@H](CC(=O)NCCc1ccccc1OC)C2 | -1 | -2 | -1 | x | -1 | x | x
Cc1cc(C)c(C2=NOC3c4ccccc4OCC23)c(C)c1 (stereo unspecified) | 0 | 2 | -3 | x | -1 | x | x
Cn1c(Cc2nc3ccccc3n2C)nc2ccccc21 | -1 | -1 | -1 | 0 | -1 | x | x
O=S(=O)(Nc1cccc(-c2ccc(N3CCCCCC3)nn2)c1)c1ccc(F)cc1 | 5.7* | 4 | 4 | 2 | 0 | 2 | 3

Source: PubChem (The Scripps Research Institute Molecular Screening Center)
